# M1 ag – human M1 muscarinic receptor agonism | hit rate 0.33% among 360,000 | P11229 | AID 588814 | activation, % at 3 µM | CHO-K1 hM1, Fluo-8 calcium fluorescence, agonist mode; 0% DMSO, 100% acetylcholine EC100;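 active = activation above the run's mean compound activation plus 3 SD, cut at about 16% in these data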;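 also: peak over basal fluorescence ratio within a 140 s kinetic read after compound addition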
# Target sequence (P11229 whole entry, looked up): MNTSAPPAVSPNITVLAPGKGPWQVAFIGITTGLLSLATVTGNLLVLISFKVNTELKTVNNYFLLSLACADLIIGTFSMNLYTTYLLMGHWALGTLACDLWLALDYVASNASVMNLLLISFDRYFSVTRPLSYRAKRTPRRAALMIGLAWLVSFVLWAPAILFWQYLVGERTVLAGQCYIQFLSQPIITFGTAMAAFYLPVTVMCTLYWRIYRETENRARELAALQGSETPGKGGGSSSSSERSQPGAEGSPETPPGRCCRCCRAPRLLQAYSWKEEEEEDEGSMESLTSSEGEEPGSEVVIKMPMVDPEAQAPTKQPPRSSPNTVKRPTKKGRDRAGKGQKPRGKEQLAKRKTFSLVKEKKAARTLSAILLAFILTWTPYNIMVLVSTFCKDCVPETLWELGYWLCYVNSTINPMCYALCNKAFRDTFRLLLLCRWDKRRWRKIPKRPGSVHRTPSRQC
# CHRM1 PAM – positive allosteric modulators of human M1 muscarinic receptor; CHO-K1 hM1, Fluo-8 calcium fluorescence, ACh EC20; 0% = ACh EC20, 100% = maximal ACh; activation, % at 3 µM; P11229; hit rate 0.088% among 360,000; in the data active = activation above about 19%, passing the limit was not always enough
# CHO-K1 Ca ag – nonselective activator or artifact in parental CHO-K1 cells | Fluo-8 calcium fluorescence; scaled to maximal ATP response, vehicle zero | AID 602248 | hit rate 0.48% among 360,000 | activation, % at 3 µM; in the data active = activation above about 15%;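 also: untransfected CHO-K1 host cells lacking M1 receptor as counterscreen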
# CHO-K1 Ca antag – M1 antagonist counterscreen hit in parental CHO-K1 cells. AID 602250. inhibition, % at 3 µM. hit rate 0.6% among 360,000. ATP-induced calcium, Fluo-8 fluorescence;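 active = inhibition above a per-plate cutoff, the plate's mean sample inhibition plus 3 SD, cut at about 24% in these data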
# CHO-K1 Ca PAM – nonselective activator or artifact in parental CHO-K1 calcium assay. ATP EC20, Fluo-8 calcium fluorescence; 0% at ATP EC20, 100% at ATP max. activation, % at 3 µM. hit rate 0.02% among 360,000;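 active = activation above the run cutoff, the mean activation of all test compounds plus 3 SD, cut at about 40% in these data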;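 also: peak over basal fluorescence ratio in a 140 s read after ATP addition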
# M1 antag – human CHRM1 antagonism; CHO-K1 hM1, Fluo-8 calcium fluorescence, ACh EC80 antagonist; inhibition, % at 3 µM; AID 588852; hit rate 1.3% among 360,000; P11229;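 active = percent inhibition above its own plate's cutoff, namely the mean of that plate's compound wells plus 3 SD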;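 also: peak over basal fluorescence ratio during 140 s after agonist addition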
# Hits are given with their value; i = inactive. Only some compounds are listed: those with a hit (about 2.4% of all), similar ones and a draw of the others.
SMILES,M1 ag,CHRM1 PAM,CHO-K1 Ca ag,CHO-K1 Ca antag,CHO-K1 Ca PAM,M1 antag
CCOC(=O)C1CCN(c2ccccc2CN2CCN(c3ccccc3OCC)CC2)CC1,i,i,i,i,i,48
COc1ccc(NC(=O)C2CCCCN2S(=O)(=O)c2ccc(F)cc2)cc1 (stereo unspecified),i,i,i,i,i,i
COc1cccc(C(=O)OC(C)CN2CCCC2)c1 (stereo unspecified),i,i,i,i,i,38.5
CN(C)CCC(=O)N1c2ccccc2Sc2ccc(Cl)cc21,i,i,i,i,i,99.0
O=C(C1CC1)N1CCN(Cc2ccccc2)CC1,i,i,i,i,i,i
COc1cc(/C=N/NC(=O)C(=O)/C=C2\NC3(CCCC3)Cc3ccccc32)ccc1O,22.0,i,i,i,i,i
COc1cccc(/C(C#N)=C/c2c(-c3ccc(Cl)cc3)nc3c(C)cccn23)c1,i,i,i,i,i,48
CCN1CCN(c2ccc(N3CCN(C(=O)c4ccc(Br)o4)CC3)nn2)CC1,i,i,i,i,i,35
CN(C(=O)c1cc2c(cc1Br)OCO2)c1cccc2ccccc12,i,i,i,i,i,i
Cc1ccc(C(=O)OCC(=O)N2CCCC2)cc1,i,i,i,i,i,21
Cc1cc(/C=C(\C#N)C(=O)NC2CC2)c(C)[nH]1,i,i,i,i,i,i
Cn1c(=O)n(CCc2ccccc2)c(=O)c2c1nc1n2CCN1Cc1ccco1,i,i,i,i,i,32
CCC1CCCCN1CCCNS(=O)(=O)c1ccc2c(c1)oc(=O)n2C (stereo unspecified),i,i,i,i,i,i
CC(NC(=O)Cn1c(NCCO)nc2ccccc21)c1ccccc1 (stereo unspecified),i,i,i,i,i,i
OC[C@@H]1CN(Cc2ccc(Cl)cc2)C[C@H](n2cnc3c(NCc4ccco4)ncnc32)O1,i,i,i,i,i,i
Cc1cccc(N2CCN(C(=O)C3CCN(S(=O)(=O)c4cccc5nsnc45)CC3)CC2C)c1 (stereo unspecified),i,i,i,i,i,25
COc1ccc(N2C(=O)c3ccccc3NC23CCCC3)cc1,i,i,i,i,i,i
Cc1ccc(C(=O)N/C(=C\c2cccnc2)C(=O)N2CCCC2)cc1,i,i,i,i,i,i
CCc1nc2ccc(C(=O)N(C)CCCN(C)C)cn2c1N(C)CCCc1ccccc1,i,i,i,i,i,32
Cc1nc2c(OCc3ccc(C(F)(F)F)cc3)cccn2c1N(C)C(=O)CCC1CCCC1,i,i,i,i,i,i
CC[C@@H](C)[C@@H]1CN([C@@H](C)CN2CCC[C@H]2CN2C(N)=NC[C@H]2CC(C)C)C(=N)N1CCc1ccc(Cl)c(Cl)c1,i,i,i,i,i,39
Cc1cc(C(C)(C)C)ccc1OCCN1CCCC1,i,i,i,i,i,i
COc1cn(-c2ccccc2)nc1C(=O)NCc1ccccc1,i,32.6,i,i,i,i
CCn1c(SCC(=O)N2CCC(C)CC2)nc2c1c(=O)n(C)c(=O)n2C,i,28,i,i,i,i
CCN(CC)CCN(CC)Cc1ccccc1Br,i,i,i,i,i,i
SMILES,M1 ag,CHRM1 PAM,CHO-K1 Ca ag,CHO-K1 Ca antag,CHO-K1 Ca PAM,M1 antag
Cc1nn(CC(O)CN2c3ccccc3Sc3ccccc32)c(C)c1Br (stereo unspecified),i,i,18,i,i,i
O=C(NCCSc1ccccn1)c1ccc(Cl)cc1,i,i,i,i,i,i
CCN(CC)CCN1c2ccccc2Sc2ccccc21,i,i,i,i,i,100
CCC[C@@H](CN1CCC[C@H]1CN1C(N)=NC[C@@H]1Cc1ccccc1)N1C[C@@H]([C@H](C)CC)N(CCc2ccc(Cl)c(Cl)c2)C1=N,i,i,i,i,i,i
CN(C)c1ccc(C(C(=O)NCC2CCCO2)N(Cc2ccccc2)C(=O)c2snc(C(N)=O)c2N)cc1 (stereo unspecified),i,i,i,i,i,25.6
O=C(Nc1ccccc1)Nc1ccc(Cl)c([N+](=O)[O-])c1,i,i,17,i,i,i
CCN1CCN(CCNC(=O)c2ccc(/C=C3/Sc4ccccc4N(Cc4ccccc4C)C3=O)cc2)CC1,i,i,i,i,i,i
O=NN1CCN(c2ccncc2S(=O)(=O)N2CCCCC2)CC1,i,i,i,i,i,i
CCC1CCCCN1CCNC(=O)C1CCN(S(=O)(=O)c2cccc3nsnc23)CC1 (stereo unspecified),i,i,i,i,i,52
O=C1C=C(c2cccnc2)CCC1,i,i,i,i,i,i
Cc1cc(C)c[n+](CC(=O)c2ccc(-c3ccccc3)cc2)c1,i,i,i,i,i,36
COC(=O)C1=CN(Cc2ccccc2)C=C(C(=O)OC)C1c1ccc(O)c(OC)c1,i,i,i,25.4,i,i
Cn1c(=O)c2c(nc(SCC(=O)N3c4ccccc4CCc4ccccc43)n2C)n(C)c1=O,i,i,i,i,i,i
COc1cccc(N=Nc2ccc(O)c3ncccc23)c1,24,i,41,35,i,40
Cc1cccc(CSCCNC(=O)c2ccc(N(C)S(=O)(=O)c3ccccc3)cc2)c1,i,i,i,i,i,i
O=C(Nc1cccc2ccccc12)N1CCc2ccccc2C1,i,i,i,i,i,i
Cc1cc(Br)ccc1OCCOCCN1CCCC1,i,i,i,i,i,i
CCOC(=O)c1sc(=S)n(-c2ccccc2Cl)c1C,i,i,i,i,i,52
COc1ccc(/C=C2/Sc3ccc(C(=O)N4CCOCC4)cc3NC2=O)cc1OC,i,i,i,i,i,i
CC(=O)[C@@]1(O)CC[C@H]2[C@@H]3CCC4=CC(=O)CC[C@]4(C)[C@H]3[C@@H](O)C[C@@]21C,i,i,i,i,i,i
Cc1cccc(C(=O)NC(=S)NNC(=O)c2ccc(Cl)cc2)c1,93,i,110,48,i,37
CN(C)c1ccc(/C=N/NC(=O)C(=O)/C=C2\NC3(CCCC3)Cc3ccccc32)cc1,i,25.5,i,i,i,i
